Results published in PubChem BioAssay.
For some of these results: Results with a measured potency or affinity are listed apart. Activity calls are given as the source filed them. Unless noted, the rule behind the calls is not given here.

What was measured:
[1] = antimalarial activity against Dd2 strain (AID 2302;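 active = growth inhibition above 50% at the single 2 µM test dose, taken to imply half-maximal potency below 2 µM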;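 note: 0% = DMSO untreated growth and 100% = chloroquine plus artemisinin killed control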); details: P. falciparum Dd2 in RBCs, LDH growth readout, 72 h; at 2 µM; stronger effect = higher value
[2] = biological target: L-lactate dehydrogenase (Plasmodium falciparum (isolate CDC / Honduras)) (UniProt Q27743); assay: PfLDH activity inhibition – cell lysate, 3D7 strain, counter-screen for P. falciparum growth inhibition project (AID 2304);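 note: 0% = vehicle and 100% = reference inhibitor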; details: P. falciparum 3D7 crude extract, LDH APAD/NBT absorbance; at 2 µM; stronger effect = higher value
L-lactate dehydrogenase (Plasmodium falciparum (isolate CDC / Honduras)), sequence (Q27743 whole entry, looked up): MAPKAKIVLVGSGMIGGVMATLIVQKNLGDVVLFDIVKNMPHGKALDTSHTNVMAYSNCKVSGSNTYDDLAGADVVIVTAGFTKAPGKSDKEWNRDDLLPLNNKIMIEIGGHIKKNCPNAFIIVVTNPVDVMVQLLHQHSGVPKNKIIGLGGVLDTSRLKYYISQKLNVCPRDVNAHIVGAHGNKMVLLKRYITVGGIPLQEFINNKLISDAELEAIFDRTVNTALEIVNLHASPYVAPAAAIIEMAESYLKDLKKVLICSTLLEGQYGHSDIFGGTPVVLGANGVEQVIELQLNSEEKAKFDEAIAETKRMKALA

[3] = inhibition of 3D7 malaria parasite growth – strain 3D7 (AID 2306);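 note: 0% = DMSO wells and 100% = chloroquine plus artemisinin control wells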; details: P. falciparum 3D7 erythrocytic growth, LDH absorbance, 72 h; at 2 µM; stronger effect = higher value
[4] = biological target: Calcium-dependent protein kinase 1 (Plasmodium falciparum (isolate 3D7)) (UniProt P62344); assay: PfCDPK1 kinase inhibitors, biochemical, TCAMS library (AID 1159585; cut-off not given, nearly all actives have IC50 up to about 0.98 µM;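 note: inhibitors leave more ATP so luminescence rises with inhibition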); details: recombinant PfCDPK1, Kinase-Glo ATP depletion luminescence
Calcium-dependent protein kinase 1 (Plasmodium falciparum (isolate 3D7)), sequence (P62344 whole entry, looked up): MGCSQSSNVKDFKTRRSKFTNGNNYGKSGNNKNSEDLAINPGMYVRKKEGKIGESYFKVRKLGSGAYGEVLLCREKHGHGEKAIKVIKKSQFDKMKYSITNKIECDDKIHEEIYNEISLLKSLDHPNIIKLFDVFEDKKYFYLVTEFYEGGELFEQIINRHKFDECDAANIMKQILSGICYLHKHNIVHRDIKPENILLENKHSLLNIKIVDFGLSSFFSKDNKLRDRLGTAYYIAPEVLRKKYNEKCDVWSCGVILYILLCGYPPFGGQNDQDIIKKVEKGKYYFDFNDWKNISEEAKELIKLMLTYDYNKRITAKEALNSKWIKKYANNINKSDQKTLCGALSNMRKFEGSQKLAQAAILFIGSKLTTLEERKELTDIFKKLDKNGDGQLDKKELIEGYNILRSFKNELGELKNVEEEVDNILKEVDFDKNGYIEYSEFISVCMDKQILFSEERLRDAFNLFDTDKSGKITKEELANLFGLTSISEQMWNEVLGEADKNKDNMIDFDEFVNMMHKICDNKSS

[5] = biological target: Plasmodium falciparum protein kinase 6 (PK6, PF3D7_1337100) (UniProt Q8IDW1); assay: PfPK6 kinase inhibitors, biochemical, TCAMS library (AID 1159586); details: recombinant PfPK6, Kinase-Glo ATP depletion luminescence
Plasmodium falciparum protein kinase 6 (PK6, PF3D7_1337100), sequence (Q8IDW1 1-305): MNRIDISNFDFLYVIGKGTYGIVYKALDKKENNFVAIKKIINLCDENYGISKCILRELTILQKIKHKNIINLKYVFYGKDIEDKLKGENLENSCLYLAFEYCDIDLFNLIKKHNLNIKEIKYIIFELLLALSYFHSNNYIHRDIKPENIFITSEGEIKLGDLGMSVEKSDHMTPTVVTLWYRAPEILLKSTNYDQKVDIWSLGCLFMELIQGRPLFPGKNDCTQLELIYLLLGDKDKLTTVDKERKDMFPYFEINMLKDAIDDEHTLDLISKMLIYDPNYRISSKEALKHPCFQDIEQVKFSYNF

[6] = biological target: Protein kinase 7 (PK7), Plasmodium falciparum 3D7 (PF3D7_0213400) (UniProt Q7YTF7); assay: inhibition of Plasmodium PK7 catalytic activity – biochemical, TCAMS antimalarial set, Kinase-Glo luminescence (AID 1159587); details: recombinant PfPK7, Kinase-Glo ATP depletion luminescence
Protein kinase 7 (PK7), Plasmodium falciparum 3D7 (PF3D7_0213400), sequence (Q7YTF7 1-343): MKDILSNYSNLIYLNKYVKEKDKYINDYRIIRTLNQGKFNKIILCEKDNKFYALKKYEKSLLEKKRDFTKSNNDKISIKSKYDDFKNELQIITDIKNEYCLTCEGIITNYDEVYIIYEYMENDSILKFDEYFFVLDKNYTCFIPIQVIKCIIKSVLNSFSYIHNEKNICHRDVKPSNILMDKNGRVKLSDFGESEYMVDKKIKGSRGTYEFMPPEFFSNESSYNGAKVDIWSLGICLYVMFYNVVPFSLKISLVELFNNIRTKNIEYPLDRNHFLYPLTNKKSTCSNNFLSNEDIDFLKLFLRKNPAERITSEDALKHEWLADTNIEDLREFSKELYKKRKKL

[7] = biological target: Calcium-dependent protein kinase 4 (Plasmodium falciparum (isolate 3D7)) (UniProt Q8IBS5); assay: PfCDPK4 kinase inhibitors, biochemical, TCAMS library (AID 1159588; cut-off not given, nearly all actives have IC50 up to about 0.91 µM); details: recombinant PfCDPK4, Kinase-Glo ATP depletion luminescence
Calcium-dependent protein kinase 4 (Plasmodium falciparum (isolate 3D7)), sequence (Q8IBS5 whole entry, looked up): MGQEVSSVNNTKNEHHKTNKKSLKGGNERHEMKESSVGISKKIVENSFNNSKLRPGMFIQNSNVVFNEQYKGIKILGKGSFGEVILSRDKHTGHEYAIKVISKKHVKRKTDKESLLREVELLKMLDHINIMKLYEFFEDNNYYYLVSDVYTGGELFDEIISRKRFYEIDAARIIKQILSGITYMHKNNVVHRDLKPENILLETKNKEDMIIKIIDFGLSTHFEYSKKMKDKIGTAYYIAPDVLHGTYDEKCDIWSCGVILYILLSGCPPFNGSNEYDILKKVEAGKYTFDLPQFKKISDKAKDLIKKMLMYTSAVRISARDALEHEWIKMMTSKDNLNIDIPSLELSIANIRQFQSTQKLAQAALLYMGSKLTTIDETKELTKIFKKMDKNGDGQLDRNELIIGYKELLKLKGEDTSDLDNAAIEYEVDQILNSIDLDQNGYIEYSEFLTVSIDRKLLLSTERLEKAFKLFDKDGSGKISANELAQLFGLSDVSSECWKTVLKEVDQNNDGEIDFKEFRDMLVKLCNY

[8] = human hepatoma cell viability loss – ATP luminescence, cytotoxicity control for P. falciparum antimalarial project, primary screen (AID 2303;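 active = inhibition above 50%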;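 note: 0% = DMSO wells and 100% = digitonin-killed cells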); details: HepG2 viability, 24-48 h, at 10 µM, stronger effect = higher value

CN(C)S(=O)(=O)n1ccc2c3c(N)nc(N)nc3ccc21
active: growth inhibition [3] 94%
inactive: growth inhibition [1] -3% | inhibition [2] -4% | outcome [4] | outcome [5] | outcome [6] | outcome [7]

Cc1[nH]c(C)c(-c2ccc(OCc3ccc(F)cc3)nc2)c(=O)c1Br
active: growth inhibition [1] 97% | growth inhibition [3] 97%
inactive: inhibition [8] 41% | inhibition [2] -4% | outcome [4] | outcome [5] | outcome [6] | outcome [7]

CC(C)n1c(C(C)(C)C)cc2c3c(N)nc(N)nc3ccc21
active: growth inhibition [1] 99% | growth inhibition [3] 100%
inactive: inhibition [2] -3% | outcome [4] | outcome [5] | outcome [6] | outcome [7]

CCOc1cc(Cc2cnc(N)nc2N)cc(Br)c1OC
active: growth inhibition [3] 83%
inactive: growth inhibition [1] 3% | inhibition [2] 5% | outcome [4] | outcome [5] | outcome [6] | outcome [7]

Nc1ccncc1C(=O)NCCCCN1CCN(c2nsc3ccccc23)CC1
inactive: growth inhibition [1] 9% | inhibition [2] 6% | outcome [4] | outcome [5] | outcome [6] | outcome [7]
active: growth inhibition [3] 101%

Cc1cccc2[nH]c(-c3ccc(-c4ccc(CN5CCCC(O)C5)cc4)s3)nc12 (stereo unspecified)
active: growth inhibition [3] 101%
inactive: growth inhibition [1] 29% | inhibition [8] 38% | inhibition [2] -1% | outcome [4] | outcome [5] | outcome [6] | outcome [7]

C[C@@H](CC1CCCCC1)OC(=O)N(C)[C@@H]1CCN(C#N)C1
inactive: inhibition [8] 5% | inhibition [2] 3% | outcome [4] | outcome [5] | outcome [6] | outcome [7]
active: growth inhibition [1] 96% | growth inhibition [3] 95%

Cc1ccc(-c2cc(C(=O)Nc3ccc(S(=O)(=O)N4CCOCC4)cc3)[nH]n2)c(O)c1C
active: growth inhibition [3] 91%
inactive: growth inhibition [1] 45% | inhibition [8] 18% | inhibition [2] -5% | outcome [4] | outcome [5] | outcome [6] | outcome [7]

Nc1nc(N)c2c3c(ccc2n1)NCCC3
active: growth inhibition [3] 97%
inactive: growth inhibition [1] -10% | inhibition [2] -3% | outcome [4] | outcome [5] | outcome [6] | outcome [7]

CCN(Cc1cccc2ccccc12)c1ccc2nc(N)nc(N)c2c1
inactive: inhibition [2] 3% | outcome [4] | outcome [5] | outcome [6] | outcome [7]
active: growth inhibition [1] 100% | growth inhibition [3] 100%

CC(C)(C)c1ccc(-c2nnc(N)nc2N)cc1
inactive: growth inhibition [1] -4% | inhibition [2] -4% | outcome [4] | outcome [5] | outcome [6] | outcome [7]
active: growth inhibition [3] 92%

CCOc1cc2ncnc(Nc3ccc(OCc4c(Cl)cccc4Cl)c(OC)c3)c2cc1OCC
inactive: growth inhibition [1] 12% | inhibition [2] 5% | outcome [4] | outcome [5] | outcome [6] | outcome [7]
active: growth inhibition [3] 89%

Cc1nc2nc(N)nc(N)c2c(C)c1Cc1ccc([N+](=O)[O-])cc1
active: growth inhibition [3] 98%
inactive: growth inhibition [1] 11% | inhibition [2] -1% | outcome [4] | outcome [5] | outcome [6] | outcome [7]

COc1ccc2nccc([C@@H](O)CN3CCC(NC(=O)C(c4cccs4)N4CCN(c5ccc(F)cc5)CC4)CC3)c2c1 (stereo partly specified)
active: growth inhibition [3] 97%
inactive: growth inhibition [1] 45% | inhibition [8] 9% | inhibition [2] 3% | outcome [4] | outcome [5] | outcome [6] | outcome [7]

NC(=O)c1ccccc1Nc1nc(Nc2ccc(N3CCOCC3)cc2)ncc1[N+](=O)[O-]
active: growth inhibition [1] 96% | inhibition [8] 53% | growth inhibition [3] 98%
inactive: inhibition [2] 1% | outcome [4] | outcome [5] | outcome [6] | outcome [7]

Cc1[nH]c(C)c(-c2ccc(Oc3ccc(Cl)cc3)cc2)c(=O)c1C
inactive: inhibition [2] -8% | outcome [4] | outcome [5] | outcome [6] | outcome [7]
active: growth inhibition [1] 95% | growth inhibition [3] 96%

Cc1[nH]c(C)c(-c2cccc(Oc3ccc(Cl)cc3)c2)c(=O)c1Br
active: growth inhibition [1] 97% | growth inhibition [3] 96%
inactive: inhibition [2] 4% | outcome [4] | outcome [5] | outcome [6] | outcome [7]

O=C(Nc1cccc(C(F)(F)F)c1)NC1CCN(c2ccnc3cc(Cl)ccc23)C1 (stereo unspecified)
inactive: inhibition [8] 18% | inhibition [2] 6% | outcome [4] | outcome [5] | outcome [6] | outcome [7]
active: growth inhibition [1] 89% | growth inhibition [3] 101%

C[C@H](NC(=O)c1c(CN2CCC(NC(=O)CC(C)(C)C)CC2)c(-c2cccs2)nc2ccccc12)C1CCCCC1
inactive: inhibition [8] -3% | inhibition [2] -3% | outcome [4] | outcome [5] | outcome [6] | outcome [7]
active: growth inhibition [1] 70% | growth inhibition [3] 91%

Nc1nc(N)c2c(ccc3c2ccn3Cc2ccc3c(c2)OCO3)n1
active: growth inhibition [1] 95% | growth inhibition [3] 100%
inactive: inhibition [2] -3% | outcome [4] | outcome [5] | outcome [6] | outcome [7]

COc1cc(CCNC(=O)Cc2ccc3ccccc3c2)ccc1OCc1ccccc1
active: growth inhibition [1] 61% | growth inhibition [3] 93%
inactive: inhibition [2] 2% | outcome [4] | outcome [5] | outcome [6] | outcome [7]

CCCCCCOc1ccc2ccccc2c1CNCCCCCCNCc1c(OCCCCCC)ccc2ccccc12
active: growth inhibition [1] 55% | growth inhibition [3] 85%
inactive: inhibition [2] 6% | outcome [4] | outcome [5] | outcome [6] | outcome [7]

Oc1ccc(-c2ccccc2)cc1CNC1CCCCC1
active: growth inhibition [1] 100% | growth inhibition [3] 95%
inactive: inhibition [8] 24% | inhibition [2] -3% | outcome [4] | outcome [5] | outcome [6] | outcome [7]

O=C(/C=C/c1ccc(Cl)c(Cl)c1)NCCCCCCN1CCCN(C(=O)Nc2ccc(F)c(Cl)c2)CC1
active: growth inhibition [3] 98%
inactive: growth inhibition [1] 1% | inhibition [8] 30% | inhibition [2] 0% | outcome [4] | outcome [5] | outcome [6] | outcome [7]

Cc1cc(NN=Cc2ccccc2[N+](=O)[O-])c2cccc(C)c2n1
inactive: inhibition [8] -6% | inhibition [2] 1% | outcome [4] | outcome [5] | outcome [6] | outcome [7]
active: growth inhibition [1] 100% | growth inhibition [3] 99%

CCOC(=O)c1c(NC(=O)c2ccccc2)sc2c(O)c(CNC3CCCCC3)ccc12
inactive: inhibition [8] 6% | inhibition [2] 1% | outcome [4] | outcome [5] | outcome [6] | outcome [7]
active: growth inhibition [1] 98% | growth inhibition [3] 99%

COc1cc(NC(=O)/C=C/c2cc(F)cc(F)c2F)cc(OCCN2CCC3(CC2)OCCO3)c1
inactive: growth inhibition [1] 26% | inhibition [8] 17% | inhibition [2] -3% | outcome [4] | outcome [5] | outcome [6] | outcome [7]
active: growth inhibition [3] 98%

COc1ccc2c(OC)cccc2c1CNCCCCCCNCc1c(OC)ccc2c(OC)cccc12
active: growth inhibition [3] 92%
inactive: growth inhibition [1] 28% | inhibition [2] -5% | outcome [4] | outcome [5] | outcome [6] | outcome [7]

O=C(NC(=O)c1ccccc1)NC1CCN(c2ccnc3cc(Cl)ccc23)C1 (stereo unspecified)
inactive: inhibition [8] 32% | inhibition [2] -2% | outcome [4] | outcome [5] | outcome [6] | outcome [7]
active: growth inhibition [1] 99% | growth inhibition [3] 101%

Cc1cc(N2CCCC2)nc(Nc2ccc(NC(=O)C3CCCC3)cc2)n1
active: growth inhibition [1] 81% | growth inhibition [3] 102%
inactive: inhibition [8] 27% | inhibition [2] 1% | outcome [4] | outcome [5] | outcome [6] | outcome [7]

CCOc1cc(C(C)C)ccc1C1CCN(CCCCNC(=O)c2ccc(NC(=O)c3ccc(Cl)cc3)cc2)CC1
active: growth inhibition [1] 98% | growth inhibition [3] 101%
inactive: inhibition [8] 32% | inhibition [2] 2% | outcome [4] | outcome [5] | outcome [6] | outcome [7]

Cc1c(F)cc(C(=O)NC2CC2)cc1-c1ccc2c(cnn2S(=O)(=O)c2ccc(F)c(F)c2)c1
active: growth inhibition [1] 76% | growth inhibition [3] 91%
inactive: inhibition [8] 49% | inhibition [2] -2% | outcome [4] | outcome [5] | outcome [6] | outcome [7]

Cc1[nH]c(C)c(-c2ccc(-c3ccc(F)cc3)cc2)c(=O)c1Cl
active: growth inhibition [1] 96% | growth inhibition [3] 96%
inactive: inhibition [2] -2% | outcome [4] | outcome [5] | outcome [6] | outcome [7]

CCCCN(CCCC)CCCN(CCCN(CCCC)CCCC)c1cc(C)nc(Nc2ccc(Cl)cc2)n1
inactive: inhibition [2] 0% | outcome [4] | outcome [5] | outcome [6] | outcome [7]
active: growth inhibition [1] 99% | growth inhibition [3] 101%

Oc1ccc2[nH]c(-c3cccc(F)c3)nc2c1CN1CCC(N2CCCC2)CC1
active: growth inhibition [1] 54% | growth inhibition [3] 100%
inactive: inhibition [8] 0% | inhibition [2] -6% | outcome [4] | outcome [5] | outcome [6] | outcome [7]

Nc1cc(C(F)(F)F)ccc1Cl
active: growth inhibition [3] 97%
inactive: growth inhibition [1] -1% | inhibition [8] 8% | inhibition [2] -1% | outcome [4] | outcome [5] | outcome [6] | outcome [7]

COc1cc(/C=C/C(=O)NCC(CCNc2cc(=O)c3ccccc3[nH]2)NCc2cc(Br)cc(Br)c2)cc(OC)c1 (stereo unspecified)
inactive: growth inhibition [1] 28% | inhibition [8] -11% | inhibition [2] -4% | outcome [4] | outcome [5] | outcome [6] | outcome [7]
active: growth inhibition [3] 90%

Cc1ccc(NCC(=O)Nc2ccc(F)c(Cl)c2)cc1S(=O)(=O)N1CCOCC1
inactive: inhibition [8] 2% | inhibition [2] 0% | outcome [4] | outcome [5] | outcome [6] | outcome [7]
active: growth inhibition [1] 97% | growth inhibition [3] 98%

c1ccc2c(CNCCCN3CCN(CCCNCc4c5ccccc5cc5ccccc45)CC3)c3ccccc3cc2c1
active: growth inhibition [1] 100% | growth inhibition [3] 101%
inactive: inhibition [2] 0% | outcome [4] | outcome [5] | outcome [6] | outcome [7]

Cc1ccc2ccncc2c1N
active: growth inhibition [3] 96%
inactive: growth inhibition [1] 4% | inhibition [2] -6% | outcome [4] | outcome [5] | outcome [6] | outcome [7]
